Unmarked numbers belong to inactive results. Calls of active or inactive are those of the source.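 Rule for the calls: active = z-score of at least 1.8 in each of two replicates, scored against plate mean and spread of sample wells; inactive = the rest.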
Experiment: viability rescue of complex I mutant cybrids, primary screen, cell-based, galactose medium, ATP luminescence (AID 1645843);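 note: positive z means more ATP and so rescue of galactose-driven cybrid death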
Conditions: complex I mutant cybrid cells, 72 h, active compounds read high

Structure (SMILES)	z-score
Cc1cccc2c(C(=O)N(C)C(C)C)cc(-c3cnc(-c4cccnc4)nc3)nc12	-0.13
Cc1c(C(F)(F)F)nc(-c2ccc(CN3CCN(C)C(=O)C3)cc2)[nH]c1=O	-0.5
CC(C)c1cc(C(=O)N2CCCC(c3ccc(Cl)cc3)C2)on1 (stereo not given)	0.165
CC1(C)CCN(C(=O)c2cc(-c3cnc(C4CC4)nc3)nc3ccc(F)cc23)C1	-0.54
CCCC(NC(=O)c1ccc[n+]([O-])c1)c1ccccc1 (stereo not given)	-0.43
COc1ccccc1-c1noc(CN2CCOC2=O)n1	1.68
COc1ccc(F)c(-c2cnc(C)[nH]2)c1	-0.545
CC(C)(O)c1cn(C2CCN(C(=O)CCC(=O)N3CCCCCC3)CC2)nn1	-0.545
CC(C)CC1(CO)CCCN(C(=O)c2cccc(C#CC(C)(C)O)c2)C1 (stereo not given)	-0.79
CCc1n[nH]c2c1CN(C(=O)c1cncc(C)c1)CC2	1.23
COc1nccnc1-c1cccc(-n2cccn2)c1	-0.545
Cc1cc(C(F)(F)F)nc(CNC(=O)c2ccc3nccnc3c2)n1	-0.69
CCc1c(C(=O)N2CCCN(C(C)=O)CC2)csc1C	-0.54
CNCc1cn(C2CCN(CCC(C)CCCC(C)(C)O)CC2)nn1 (stereo not given)	-0.56
Cc1cccc2c(C(=O)N3CCC(C)(C)C3)cc(-c3cnc(C4CC4)nc3)nc12	2.3 (active)
c1ccc(C(CCn2ccnc2)NC2CCCCCC2)cc1 (stereo not given)	-0.47
Cc1occc1C(=O)Nc1ccccc1C(=O)N(C)Cc1ccccn1	-0.21
Cc1ccc(Nc2nc(N)nc(-c3ccc(C(=O)N(C)C)cc3)n2)cc1	2.23 (active)
CC(C)n1cc(C(=O)N2CCCC(c3ccccc3)C2)cn1 (stereo not given)	-0.54
CCCC(C)N(CC)C(=O)c1ccc(C#CC(C)(C)O)o1 (stereo not given)	-0.525

Structure (SMILES)	z-score
Cc1cc(NC(=O)Cn2ccc(-c3cccc(F)c3)n2)n(-c2ccccn2)n1	-0.96
COc1ccc(C(C)=O)c(OC2(C(=O)O)CCSCC2)c1	-0.58
CC(=O)N1CCCN(c2nccc(-c3cnn(-c4ccccc4F)c3)n2)CC1	-0.71
Cc1ccc2c(C(=O)N3CCCC3)cc(-c3cnn(C(C)C)c3)nc2c1	-0.36
Cc1ccccc1-c1cccc(C(=O)c2nccn2C)c1	-0.54
CCCCc1cn(C2CCN(C3Cc4ccccc4C3)CC2)nn1	-0.33
Cc1cc(NC(=O)Cn2ccc(-c3ccsc3)n2)n(-c2ccccn2)n1	1.83
Cc1ccc(CCC(=O)N(C)Cc2cnn(C(C)C)c2)cc1C	-0.565
O=C(c1ccccc1-c1nn[nH]n1)N1CCc2[nH]cnc2C1c1ccccn1 (stereo not given)	0.23
COc1ccc2c(c1)CC(c1nc(Cc3cccs3)no1)CO2 (stereo not given)	-0.1
CCCC(CCC)N[C@H](CO)Cc1ccccc1	-0.345
CCCC(NC(=O)c1ccc(C#N)cc1)c1ccccc1 (stereo not given)	-0.32
Cc1cccnc1CC(C)N(C)C(=O)c1cc(-c2cncnc2)nc2c(C)cccc12 (stereo not given)	1.18
Cc1nn(C)cc1-c1ccnc(N2CCN(Cc3ccc(F)cc3)C(=O)C2)n1	0.865
Nc1ncc(-c2ccc(Cl)cc2Cl)cn1	-0.065
c1coc(-c2nc3c(cnn3Cc3cccs3)[nH]2)c1	-0.74
CC(C)(C)c1cn(CC2CCCN(C(=O)c3cn4cccnc4n3)C2)nn1 (stereo not given)	0.425
O=C1CC(C(=O)N2CCc3sccc3C2)c2cc(F)ccc2N1 (stereo not given)	4.16 (active)
Cc1cc(C)c(C(=O)N2CCCCC2CCN2CCCC2=O)cc1C (stereo not given)	-0.46
CCCCc1cc(=O)[nH]c(-c2ccc(CN(C)CCOC)cc2)n1	-0.415

Source: PubChem BioAssay
